According to ChEMBL document CHEMBL1961873, “Compounds: GSK PKIS; Assays: Nanosyn kinase panel” (2012):

Key:
[1] = target: Fibroblast growth factor receptor 4 (Homo sapiens) (UniProt P22455); details: at 1 µM;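 also: reported figure is the averaged percent inhibition of FGFR4, from the GSK PKIS kinase screening panel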
[2] = target: Tyrosine-protein kinase Fgr (Homo sapiens) (UniProt P09769); details: at 0.1 µM
[3] = target: Tyrosine-protein kinase Fgr (Homo sapiens) (UniProt P09769); details: at 1 µM
[4] = target: Vascular endothelial growth factor receptor 1 (Homo sapiens) (UniProt P17948); details: at 0.1 µM
[5] = target: Vascular endothelial growth factor receptor 1 (Homo sapiens) (UniProt P17948); details: at 1 µM
[6] = target: Receptor-type tyrosine-protein kinase FLT3 (Homo sapiens) (UniProt P36888); details: at 0.1 µM
[7] = target: Receptor-type tyrosine-protein kinase FLT3 (Homo sapiens) (UniProt P36888); details: at 1 µM
[8] = test system: T1, Receptor-type tyrosine-protein kinase FLT3 (Homo sapiens), P36888 [D835Y]; details: at 0.1 µM
T1 sequence (whole entry): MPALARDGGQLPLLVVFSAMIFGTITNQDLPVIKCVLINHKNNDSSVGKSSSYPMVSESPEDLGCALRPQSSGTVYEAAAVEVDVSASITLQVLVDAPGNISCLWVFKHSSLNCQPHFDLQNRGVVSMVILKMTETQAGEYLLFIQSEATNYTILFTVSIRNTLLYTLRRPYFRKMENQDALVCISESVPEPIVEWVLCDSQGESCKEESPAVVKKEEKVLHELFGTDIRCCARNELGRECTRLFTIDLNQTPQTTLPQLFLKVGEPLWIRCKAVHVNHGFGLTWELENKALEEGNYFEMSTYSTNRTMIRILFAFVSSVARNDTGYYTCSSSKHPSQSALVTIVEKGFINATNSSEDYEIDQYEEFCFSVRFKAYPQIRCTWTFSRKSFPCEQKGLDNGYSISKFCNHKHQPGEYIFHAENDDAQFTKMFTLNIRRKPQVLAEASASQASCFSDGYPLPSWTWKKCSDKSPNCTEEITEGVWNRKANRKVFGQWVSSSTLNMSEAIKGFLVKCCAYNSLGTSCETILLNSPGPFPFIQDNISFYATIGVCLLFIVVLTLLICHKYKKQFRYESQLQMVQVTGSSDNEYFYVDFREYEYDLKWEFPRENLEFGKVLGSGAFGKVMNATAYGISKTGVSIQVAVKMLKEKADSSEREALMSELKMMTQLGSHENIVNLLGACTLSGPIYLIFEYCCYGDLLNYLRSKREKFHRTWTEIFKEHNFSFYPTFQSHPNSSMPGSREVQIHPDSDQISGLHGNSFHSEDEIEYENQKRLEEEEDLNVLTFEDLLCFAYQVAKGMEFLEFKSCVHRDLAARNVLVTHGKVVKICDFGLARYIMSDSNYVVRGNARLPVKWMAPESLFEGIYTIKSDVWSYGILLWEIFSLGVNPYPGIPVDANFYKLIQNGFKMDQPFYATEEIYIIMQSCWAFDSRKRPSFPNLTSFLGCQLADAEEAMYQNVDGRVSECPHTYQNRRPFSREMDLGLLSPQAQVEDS

[9] = target: Non-receptor tyrosine-protein kinase TYK2 (Homo sapiens) (UniProt P29597); details: at 1 µM;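 also: values are mean percent inhibition of TYK2 kinase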
[10] = target: T2, Tyrosine-protein kinase receptor TYRO3 (Homo sapiens) (UniProt Q06418); details: at 0.1 µM
T2 sequence (whole entry): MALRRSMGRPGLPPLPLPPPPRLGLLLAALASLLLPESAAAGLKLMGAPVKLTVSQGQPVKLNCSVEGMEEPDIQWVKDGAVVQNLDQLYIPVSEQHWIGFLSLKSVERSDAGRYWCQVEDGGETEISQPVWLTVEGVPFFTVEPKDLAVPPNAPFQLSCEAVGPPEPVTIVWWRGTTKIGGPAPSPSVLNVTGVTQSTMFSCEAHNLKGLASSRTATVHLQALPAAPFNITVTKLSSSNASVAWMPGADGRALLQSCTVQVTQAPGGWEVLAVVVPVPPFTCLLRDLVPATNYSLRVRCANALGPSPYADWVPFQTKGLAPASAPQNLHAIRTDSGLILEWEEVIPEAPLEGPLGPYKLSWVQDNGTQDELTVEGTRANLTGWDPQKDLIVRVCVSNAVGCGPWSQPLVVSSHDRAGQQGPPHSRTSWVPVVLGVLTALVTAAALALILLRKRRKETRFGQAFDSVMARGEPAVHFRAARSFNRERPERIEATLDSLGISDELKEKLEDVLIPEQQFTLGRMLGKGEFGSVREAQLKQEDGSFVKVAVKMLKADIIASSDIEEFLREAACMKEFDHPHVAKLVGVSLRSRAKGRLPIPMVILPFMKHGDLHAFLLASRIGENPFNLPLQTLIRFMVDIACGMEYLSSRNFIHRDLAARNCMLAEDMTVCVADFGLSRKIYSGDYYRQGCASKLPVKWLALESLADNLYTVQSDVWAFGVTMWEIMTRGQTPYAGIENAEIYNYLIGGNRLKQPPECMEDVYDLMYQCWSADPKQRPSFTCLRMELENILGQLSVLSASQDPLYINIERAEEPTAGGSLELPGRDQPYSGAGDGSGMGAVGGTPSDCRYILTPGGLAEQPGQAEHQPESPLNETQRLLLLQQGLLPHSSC

[11] = target: T2, Tyrosine-protein kinase receptor TYRO3 (Homo sapiens); details: at 1 µM
[12] = target: Tyrosine-protein kinase Yes (Homo sapiens) (UniProt P07947); details: at 0.1 µM
[13] = target: Tyrosine-protein kinase Yes (Homo sapiens) (UniProt P07947); details: at 1 µM
[14] = target: T3, Tyrosine-protein kinase ZAP-70 (Homo sapiens) (UniProt P43403); details: at 1 µM
T3 sequence (whole entry): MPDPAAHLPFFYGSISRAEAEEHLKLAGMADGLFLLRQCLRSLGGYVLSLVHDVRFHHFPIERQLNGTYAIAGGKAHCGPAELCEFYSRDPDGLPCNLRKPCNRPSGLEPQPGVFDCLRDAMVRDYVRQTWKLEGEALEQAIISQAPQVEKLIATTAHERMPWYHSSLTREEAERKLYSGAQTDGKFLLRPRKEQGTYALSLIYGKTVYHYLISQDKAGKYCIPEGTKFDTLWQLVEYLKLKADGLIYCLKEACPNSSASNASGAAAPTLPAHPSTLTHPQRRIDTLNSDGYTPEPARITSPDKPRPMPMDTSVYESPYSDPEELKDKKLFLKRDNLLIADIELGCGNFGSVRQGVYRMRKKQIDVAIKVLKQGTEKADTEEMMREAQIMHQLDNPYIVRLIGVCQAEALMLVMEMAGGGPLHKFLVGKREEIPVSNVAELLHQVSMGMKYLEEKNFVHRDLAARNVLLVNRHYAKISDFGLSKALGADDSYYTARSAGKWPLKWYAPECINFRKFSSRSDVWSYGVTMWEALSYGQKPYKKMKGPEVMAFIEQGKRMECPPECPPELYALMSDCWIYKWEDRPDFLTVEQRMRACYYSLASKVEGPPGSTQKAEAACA

[15] = target: Serine/threonine-protein kinase B-raf (Homo sapiens) (UniProt P15056); details: at 0.1 µM
[16] = target: Serine/threonine-protein kinase B-raf (Homo sapiens) (UniProt P15056); details: at 1 µM
[17] = test system: Serine/threonine-protein kinase B-raf (Homo sapiens), P15056 [V600E]; details: at 0.1 µM
[18] = test system: Serine/threonine-protein kinase B-raf (Homo sapiens), P15056 [V600E]; details: at 1 µM
[19] = target: RAF proto-oncogene serine/threonine-protein kinase (Homo sapiens) (UniProt P04049); details: at 0.1 µM;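 also: values are mean CRAF kinase inhibition from profiling of the GSK Published Kinase Inhibitor Set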
[20] = target: T3, Tyrosine-protein kinase ZAP-70 (Homo sapiens); details: at 0.1 µM

Chain of Tyrosine-protein kinase Yes (Homo sapiens) (P07947 2-543 limits assumed): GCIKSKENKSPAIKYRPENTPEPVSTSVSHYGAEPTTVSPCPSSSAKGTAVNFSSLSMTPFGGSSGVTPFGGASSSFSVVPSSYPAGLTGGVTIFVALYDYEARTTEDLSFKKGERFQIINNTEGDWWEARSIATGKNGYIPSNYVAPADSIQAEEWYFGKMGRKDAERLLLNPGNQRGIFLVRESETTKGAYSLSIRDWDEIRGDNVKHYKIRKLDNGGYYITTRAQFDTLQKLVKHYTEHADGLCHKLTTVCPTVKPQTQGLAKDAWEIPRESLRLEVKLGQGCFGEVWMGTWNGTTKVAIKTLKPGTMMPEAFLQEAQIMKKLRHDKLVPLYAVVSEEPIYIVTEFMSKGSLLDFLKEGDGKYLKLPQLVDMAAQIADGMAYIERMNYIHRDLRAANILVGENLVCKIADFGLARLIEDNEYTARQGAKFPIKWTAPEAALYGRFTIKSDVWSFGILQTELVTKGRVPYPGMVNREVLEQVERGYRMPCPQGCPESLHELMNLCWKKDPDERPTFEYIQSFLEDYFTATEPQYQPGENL
Chain of Tyrosine-protein kinase Fgr (Homo sapiens) (P09769 2-529 limits assumed): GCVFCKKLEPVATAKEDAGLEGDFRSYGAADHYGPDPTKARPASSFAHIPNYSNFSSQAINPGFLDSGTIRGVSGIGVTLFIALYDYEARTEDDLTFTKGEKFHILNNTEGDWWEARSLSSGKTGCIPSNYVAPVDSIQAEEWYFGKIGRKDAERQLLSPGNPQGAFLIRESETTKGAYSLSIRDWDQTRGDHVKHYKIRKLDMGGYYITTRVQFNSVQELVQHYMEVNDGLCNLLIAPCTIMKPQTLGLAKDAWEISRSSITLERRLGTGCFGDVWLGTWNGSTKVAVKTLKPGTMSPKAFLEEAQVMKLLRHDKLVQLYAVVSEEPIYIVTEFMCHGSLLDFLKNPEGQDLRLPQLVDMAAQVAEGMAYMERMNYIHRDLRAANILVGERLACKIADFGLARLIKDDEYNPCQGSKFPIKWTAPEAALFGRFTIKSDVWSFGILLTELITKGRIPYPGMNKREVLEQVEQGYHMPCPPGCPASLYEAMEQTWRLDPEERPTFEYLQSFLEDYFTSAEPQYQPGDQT
Chain of Vascular endothelial growth factor receptor 1 (Homo sapiens) (P17948 whole entry): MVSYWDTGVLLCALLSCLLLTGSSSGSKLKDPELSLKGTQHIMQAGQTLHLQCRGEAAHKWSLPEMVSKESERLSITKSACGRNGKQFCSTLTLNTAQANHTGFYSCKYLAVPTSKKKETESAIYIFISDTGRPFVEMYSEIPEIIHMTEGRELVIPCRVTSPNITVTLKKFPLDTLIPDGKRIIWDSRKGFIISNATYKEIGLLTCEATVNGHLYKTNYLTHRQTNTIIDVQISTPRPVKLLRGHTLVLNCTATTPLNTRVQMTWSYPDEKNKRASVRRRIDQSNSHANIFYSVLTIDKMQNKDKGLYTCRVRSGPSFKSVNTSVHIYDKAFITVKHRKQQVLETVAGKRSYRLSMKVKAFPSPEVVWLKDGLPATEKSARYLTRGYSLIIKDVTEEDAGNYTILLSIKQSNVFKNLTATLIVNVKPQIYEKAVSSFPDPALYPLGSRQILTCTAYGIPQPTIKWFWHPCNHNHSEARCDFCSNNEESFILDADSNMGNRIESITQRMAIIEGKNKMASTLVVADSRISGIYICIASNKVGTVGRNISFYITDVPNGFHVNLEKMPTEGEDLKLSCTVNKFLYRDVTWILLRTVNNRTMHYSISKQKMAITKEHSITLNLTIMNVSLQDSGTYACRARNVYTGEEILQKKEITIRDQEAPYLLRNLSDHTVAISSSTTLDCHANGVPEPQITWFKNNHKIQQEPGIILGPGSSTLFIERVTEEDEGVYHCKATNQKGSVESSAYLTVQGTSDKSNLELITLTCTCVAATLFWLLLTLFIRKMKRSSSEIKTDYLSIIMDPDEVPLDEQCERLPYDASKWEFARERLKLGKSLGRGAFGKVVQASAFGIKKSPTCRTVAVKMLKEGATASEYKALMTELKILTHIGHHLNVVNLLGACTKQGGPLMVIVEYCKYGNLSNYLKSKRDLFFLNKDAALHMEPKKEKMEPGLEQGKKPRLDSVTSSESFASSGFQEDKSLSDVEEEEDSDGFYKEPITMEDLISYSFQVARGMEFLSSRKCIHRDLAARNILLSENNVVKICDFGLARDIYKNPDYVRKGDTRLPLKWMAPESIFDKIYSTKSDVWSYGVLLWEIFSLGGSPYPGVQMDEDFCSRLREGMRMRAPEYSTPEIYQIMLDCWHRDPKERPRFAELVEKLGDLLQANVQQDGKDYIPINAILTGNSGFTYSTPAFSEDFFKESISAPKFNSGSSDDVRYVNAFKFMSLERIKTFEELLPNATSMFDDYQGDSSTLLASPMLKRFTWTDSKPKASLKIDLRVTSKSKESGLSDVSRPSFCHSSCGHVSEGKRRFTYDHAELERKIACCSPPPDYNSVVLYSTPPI
Chain of RAF proto-oncogene serine/threonine-protein kinase (Homo sapiens) (P04049 whole entry): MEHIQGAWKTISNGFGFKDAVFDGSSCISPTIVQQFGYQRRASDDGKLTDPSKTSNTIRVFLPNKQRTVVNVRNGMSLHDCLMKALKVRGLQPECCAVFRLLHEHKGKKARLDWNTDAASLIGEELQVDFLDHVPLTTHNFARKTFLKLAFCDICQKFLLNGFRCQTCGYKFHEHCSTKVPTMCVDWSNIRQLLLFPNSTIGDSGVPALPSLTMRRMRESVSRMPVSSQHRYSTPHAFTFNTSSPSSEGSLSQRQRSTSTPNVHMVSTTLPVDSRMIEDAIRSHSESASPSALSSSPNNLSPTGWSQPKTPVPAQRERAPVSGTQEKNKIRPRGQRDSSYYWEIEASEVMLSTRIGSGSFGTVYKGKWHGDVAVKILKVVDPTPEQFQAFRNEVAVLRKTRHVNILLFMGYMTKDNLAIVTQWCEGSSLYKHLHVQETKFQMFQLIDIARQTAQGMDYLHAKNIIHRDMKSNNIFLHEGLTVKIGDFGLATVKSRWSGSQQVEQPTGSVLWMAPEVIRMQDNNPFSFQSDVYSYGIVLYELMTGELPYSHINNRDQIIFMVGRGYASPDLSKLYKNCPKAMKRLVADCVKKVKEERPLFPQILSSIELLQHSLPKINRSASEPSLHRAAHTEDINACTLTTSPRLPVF
Chain of Serine/threonine-protein kinase B-raf (Homo sapiens), P15056 [V600E] (P15056 whole entry V600E): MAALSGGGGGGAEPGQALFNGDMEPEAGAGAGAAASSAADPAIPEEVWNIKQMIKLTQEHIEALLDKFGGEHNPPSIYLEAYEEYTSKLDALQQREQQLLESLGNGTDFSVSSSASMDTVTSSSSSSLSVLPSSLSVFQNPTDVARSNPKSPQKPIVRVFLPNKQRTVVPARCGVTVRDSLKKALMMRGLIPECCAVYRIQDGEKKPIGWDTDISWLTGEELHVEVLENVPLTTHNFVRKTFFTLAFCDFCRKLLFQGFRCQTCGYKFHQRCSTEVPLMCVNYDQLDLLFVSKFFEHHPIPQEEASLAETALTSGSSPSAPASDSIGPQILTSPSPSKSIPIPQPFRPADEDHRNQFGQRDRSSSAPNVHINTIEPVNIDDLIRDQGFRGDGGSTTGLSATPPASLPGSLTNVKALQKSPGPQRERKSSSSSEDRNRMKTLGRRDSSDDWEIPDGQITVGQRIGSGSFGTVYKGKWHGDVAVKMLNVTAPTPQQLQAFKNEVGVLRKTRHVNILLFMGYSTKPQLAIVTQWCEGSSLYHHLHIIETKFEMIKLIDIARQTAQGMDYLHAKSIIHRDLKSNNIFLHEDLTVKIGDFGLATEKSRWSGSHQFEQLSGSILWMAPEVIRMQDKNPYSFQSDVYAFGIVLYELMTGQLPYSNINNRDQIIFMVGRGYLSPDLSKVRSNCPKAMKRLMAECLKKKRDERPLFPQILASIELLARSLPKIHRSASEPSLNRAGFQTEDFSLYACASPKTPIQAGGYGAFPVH
Chain of Fibroblast growth factor receptor 4 (Homo sapiens) (P22455 22-802 limits assumed): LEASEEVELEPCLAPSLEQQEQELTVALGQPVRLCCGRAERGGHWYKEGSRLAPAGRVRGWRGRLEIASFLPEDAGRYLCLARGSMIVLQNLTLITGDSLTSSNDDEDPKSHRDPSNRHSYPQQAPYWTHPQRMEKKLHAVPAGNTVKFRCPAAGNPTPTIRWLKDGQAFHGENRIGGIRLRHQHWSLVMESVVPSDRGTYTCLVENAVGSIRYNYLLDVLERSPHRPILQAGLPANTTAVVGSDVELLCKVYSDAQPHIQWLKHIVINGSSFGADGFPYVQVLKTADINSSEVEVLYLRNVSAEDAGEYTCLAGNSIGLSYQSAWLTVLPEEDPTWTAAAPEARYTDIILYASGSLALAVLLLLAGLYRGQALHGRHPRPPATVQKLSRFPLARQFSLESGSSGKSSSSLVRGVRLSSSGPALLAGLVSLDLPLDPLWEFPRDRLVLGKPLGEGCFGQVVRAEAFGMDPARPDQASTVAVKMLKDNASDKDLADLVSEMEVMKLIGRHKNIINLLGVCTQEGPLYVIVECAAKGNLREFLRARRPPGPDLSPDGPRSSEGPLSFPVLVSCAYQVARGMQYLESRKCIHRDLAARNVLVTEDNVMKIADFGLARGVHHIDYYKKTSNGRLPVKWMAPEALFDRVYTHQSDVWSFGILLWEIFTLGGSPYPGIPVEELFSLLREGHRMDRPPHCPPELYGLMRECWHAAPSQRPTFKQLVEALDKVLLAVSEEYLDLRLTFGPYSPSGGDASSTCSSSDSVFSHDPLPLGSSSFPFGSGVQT
Chain of Serine/threonine-protein kinase B-raf (Homo sapiens) (P15056 whole entry): as the sequence (P15056 whole entry V600E) above, with E600V counted along it

Compound: Clc1ccc(CNc2nccc(-c3cnn4ncccc34)n2)cc1
- inhibition [1]: 1.27%
- inhibition [2]: 3.59%
- inhibition [3]: 4%
- inhibition [4]: -1.24%
- inhibition [5]: 6.44%
- inhibition [6]: 1.16%
- inhibition [7]: 1.79%
- inhibition [8]: 2.77%
- inhibition [9]: 1.83%
- inhibition [10]: 1.5%
- inhibition [11]: 2.27%
- inhibition [12]: -0.37%
- inhibition [13]: -1.15%
- inhibition [14]: -0.35%
- inhibition [15]: 0.05%
- inhibition [16]: 3.64%
- inhibition [17]: 0.12%
- inhibition [18]: 2.83%
- inhibition [19]: 1.36%

Compound: COc1ccc2cc(-c3c(-c4ccncc4)nc(-c4ccc([S+](C)[O-])cc4C)n3C)ccc2c1 (configuration not stated)
- inhibition [1]: 2.85%
- inhibition [2]: 0.53%
- inhibition [3]: 4.65%
- inhibition [4]: 0.86%
- inhibition [5]: 5.84%
- inhibition [6]: -0.09%
- inhibition [7]: -1%
- inhibition [8]: 0.23%
- inhibition [9]: 0.94%
- inhibition [10]: 0.37%
- inhibition [11]: 2.2%
- inhibition [12]: 3.84%
- inhibition [13]: 21.3%
- inhibition [20]: -0.83%
- inhibition [14]: -0.09%
- inhibition [15]: 0.29%
- inhibition [16]: -0.78%
- inhibition [17]: -0.1%
- inhibition [18]: -0.41%
- inhibition [19]: -0.64%

Compound: COC(=O)Nc1nc2ccc(Sc3ccc(NC(=O)Nc4cc(C(F)(F)F)ccc4F)cc3)cc2[nH]1
- inhibition [1]: -0.24%
- inhibition [2]: 1.66%
- inhibition [3]: 3.71%
- inhibition [4]: 4.5%
- inhibition [5]: 37.7%
- inhibition [6]: 4.87%
- inhibition [7]: 32.6%
- inhibition [9]: 0.01%
- inhibition [10]: 1.03%
- inhibition [11]: 21.9%
- inhibition [12]: -0.49%
- inhibition [13]: 5.58%
- inhibition [20]: 3.14%
- inhibition [14]: -0.65%
- inhibition [15]: 1.01%
- inhibition [16]: 14.8%
- inhibition [17]: -0.53%
- inhibition [18]: 17.5%
- inhibition [19]: -1.08%

Compound: COc1cccc(/C=N/Nc2ncnc3c2cnn3-c2cccc(OC)c2)c1
- inhibition [1]: 0.32%
- inhibition [2]: 1.37%
- inhibition [3]: 8.08%
- inhibition [4]: 3.79%
- inhibition [5]: 0.71%
- inhibition [6]: 0.18%
- inhibition [7]: 4.83%
- inhibition [8]: -0.05%
- inhibition [9]: -1.11%
- inhibition [10]: 3.49%
- inhibition [11]: 4.49%
- inhibition [12]: 2.39%
- inhibition [13]: 8.43%
- inhibition [20]: 1.23%
- inhibition [14]: 2.81%
- inhibition [15]: 4.82%
- inhibition [16]: 6.54%
- inhibition [17]: 4.25%
- inhibition [18]: 4.68%
- inhibition [19]: 1.07%

Compound: CCC(=O)Nc1ccc(C)c(-c2ccc(C(=O)NCC3CC3)cc2)c1
- inhibition [1]: 1%
- inhibition [2]: 1.7%
- inhibition [3]: 4.31%
- inhibition [4]: 0.67%
- inhibition [5]: 4.22%
- inhibition [6]: 3.07%
- inhibition [7]: 3.74%
- inhibition [9]: -0.87%
- inhibition [10]: 2.6%
- inhibition [11]: 2.68%
- inhibition [12]: 3.12%
- inhibition [13]: 4.01%
- inhibition [20]: -4.93%
- inhibition [14]: 1.46%
- inhibition [15]: 4.61%
- inhibition [16]: 4.76%
- inhibition [17]: 3.97%
- inhibition [18]: 4.63%
- inhibition [19]: 2.89%

Compound: NS(=O)(=O)c1ccc(N/N=C2\C(=O)Nc3ccc(C(=O)NCCCn4ccnc4)cc32)cc1
- inhibition [1]: 2.46%
- inhibition [2]: 5.97%
- inhibition [3]: 13.4%
- inhibition [4]: 0.63%
- inhibition [5]: 5.48%
- inhibition [6]: 3.35%
- inhibition [7]: 18.5%
- inhibition [8]: 2.34%
- inhibition [9]: -1.72%
- inhibition [10]: 4.1%
- inhibition [11]: 9.93%
- inhibition [12]: 5.35%
- inhibition [13]: 24.1%
- inhibition [20]: 0.31%
- inhibition [14]: 8.11%
- inhibition [15]: 10.7%
- inhibition [16]: 38.4%
- inhibition [17]: 11.3%
- inhibition [18]: 38.9%
- inhibition [19]: 5.92%

Compound: CN(C)c1ccc2c(c1)/C(=C/Nc1ccc(S(N)(=O)=O)cc1)C(=O)N2
- inhibition [1]: 3.82%
- inhibition [2]: 2.49%
- inhibition [3]: 16.7%
- inhibition [4]: 1.02%
- inhibition [5]: 12.6%
- inhibition [6]: 3.53%
- inhibition [7]: 17.7%
- inhibition [8]: 0.41%
- inhibition [9]: 17.2%
- inhibition [10]: 3.54%
- inhibition [11]: 7.48%
- inhibition [12]: 2.8%
- inhibition [13]: 14.3%
- inhibition [20]: 2.05%
- inhibition [14]: 5.7%
- inhibition [15]: 2.49%
- inhibition [16]: 4.91%
- inhibition [17]: 2.9%
- inhibition [18]: 5%
- inhibition [19]: 3.91%

Compound: CN1CCN(CCCNc2nc3ccc(Oc4ccc(NC(=O)Nc5cc(C(F)(F)F)ccc5F)cc4)cc3[nH]2)CC1
- inhibition [1]: -0.18%
- inhibition [2]: 1.31%
- inhibition [3]: 8.15%
- inhibition [4]: 12.7%
- inhibition [5]: 40.7%
- inhibition [6]: 15%
- inhibition [7]: 61.2%
- inhibition [8]: -5.77%
- inhibition [9]: 0.88%
- inhibition [10]: 1.94%
- inhibition [11]: 19.1%
- inhibition [12]: -0.61%
- inhibition [13]: -1.74%
- inhibition [20]: -0.98%
- inhibition [14]: 2.82%
- inhibition [15]: 2.28%
- inhibition [16]: 13.7%
- inhibition [17]: 2.94%
- inhibition [18]: 16.6%
- inhibition [19]: 2.41%
